PubChem BioAssay (NCI)
Compounds without any hit were thinned out: in the full panel of roughly 79,000, 15% have a hit. Cut-off read from the data, not from the text of the source: active = growth inhibition above about 70%; inactive = the rest.

Key:
[1] = NCI Yeast Anticancer Drug Screen. Data for the rad50 strain (AID 155);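 note: 0% = growth of vehicle-only cultures of the same strain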; conditions: S. cerevisiae rad50 strain growth inhibition; at 50.0 µM; active compounds read high
Summary of the method: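 Readout: growth inhibition relative to vehicle-treated cultures. Compound exposure was carried out in a genetically defined yeast strain deficient in DNA damage repair.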

[2] = NCI Yeast Anticancer Drug Screen. Data for the mec2-1 strain (AID 157); conditions: S. cerevisiae mec2-1 strain, at 50.0 µM, active compounds read high
Summary of the method: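 Test agents were screened against the mec2-1 yeast strain, with defined DNA repair or cell cycle alteration. Growth was scored as inhibition against vehicle-only controls.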

[3] = NCI Yeast Anticancer Drug Screen. Data for the sgs1 mgt1 strain (AID 161);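 note: 0% = growth of cultures given vehicle only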; conditions: S. cerevisiae sgs1 mgt1 strain, at 50.0 µM, active compounds read high
Summary of the method: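 Inhibition of yeast growth, normalised to vehicle-treated controls, is reported for a strain bearing genetic alterations in DNA damage repair.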

[4] = NCI Yeast Anticancer Drug Screen. Data for the cln2 rad14 strain (AID 165);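 note: 0% = growth equal to vehicle treated cultures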; conditions: S. cerevisiae cln2 rad14 strain, at 50.0 µM, active compounds read high
Summary of the method: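 Growth of compound-exposed yeast (cln2 rad14 genotype) measured and expressed as inhibition relative to vehicle.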

[5] = NCI Yeast Anticancer Drug Screen. Data for the bub3 strain (AID 167); conditions: S. cerevisiae bub3 mutant strain, at 50.0 µM, active compounds read high
Summary of the method: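 Readout: yeast growth inhibition, expressed relative to vehicle-only wells. The test organism is a mutant strain from a panel with lesions in DNA repair or checkpoint genes.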

[6] = NCI Yeast Anticancer Drug Screen. Data for the mlh1 rad18 strain (AID 175); conditions: S. cerevisiae mlh1 rad18 strain growth inhibition; at 50.0 µM; active compounds read high
Summary of the method: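 In this whole-cell yeast screen, a strain with altered DNA damage repair is challenged with compound, and its growth is measured against matched vehicle-treated controls.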

Measured: growth inhibition

COc1cc(/C=N/NC(N)=O)cc(OC)c1O
inactive: [1] -0.6% | [2] -11.8% | [3] -34.4% | [4] -14.6% | [5] 33.3% | [6] -4.75%

CS(=O)(=O)c1c(N)c2nc(Cl)cn2c2nc3ccccc3nc12
inactive: [1] -11.4% | [2] -2.1% | [3] -10.3% | [4] -9.15% | [5] -27.1% | [6] -16.5%

CN(C(=O)C12C3C4C5C3C1(C(=O)O)C5C42)C(C)(C)C (stereo not given)
inactive: [1] 35.4% | [2] 12.2% | [3] 0.85% | [4] 18.8% | [5] 28.1% | [6] 25.9%

O=C1Oc2ccccc2C(=O)C1=S1CCCC1
inactive: [1] 6.9% | [2] 12.1% | [3] 9.3% | [4] 18.6% | [5] 9.05% | [6] 14.6%

Cc1cc(Br)cc2c1NC(=O)C(C)C2C (stereo not given)
inactive: [1] -2.95% | [2] 12.7% | [3] -24.6% | [4] -8.95% | [5] -3.35% | [6] 1.1%

CSC1=N[C@H](c2ccccc2)CS1
inactive: [1] 21.9% | [2] -9.85% | [3] 21.7% | [4] -3.1% | [5] 20.2% | [6] 23.4%

CCOC(=O)NC(Nc1cccc(F)c1)(C(F)(F)F)C(F)(F)F
inactive: [1] 16.8% | [2] -9.05% | [3] -22.4% | [4] 20.9% | [5] -12.3% | [6] 4.9%

CN(Cc1ccccc1)C(=O)c1cccc(C(=O)N(C)Cc2ccccc2)c1
inactive: [1] 9.85% | [2] 22.5% | [3] 19.1% | [4] 13.8% | [5] 21.7% | [6] 17.6%

N#Cc1ccccc1/C=N/O
inactive: [1] 0.15% | [2] -6.55% | [3] -8.75% | [4] 0.95% | [5] -18.4% | [6] -14.1%

CCNC(=O)NCc1cccc2ccccc12
inactive: [1] -0.05% | [2] -8.15% | [3] -7.15% | [4] -74.2% | [5] 5.15% | [6] -1.6%

COc1ccc(-c2cc(-c3cc(-c4ccc(OC)cc4)on3)no2)cc1
inactive: [1] -1.6% | [2] -5.75% | [3] -26% | [4] -7.45% | [5] -35.5% | [6] -1.05%

CC(=O)CC(=O)Nc1ccccc1C
inactive: [1] -5.2% | [2] 5.95% | [3] 2.4% | [4] -27.4% | [5] -11.2% | [6] -22.7%

COc1c(C(=O)O)[nH]c(=O)[nH]c1=O
inactive: [1] 4.85% | [2] -30.1% | [3] 5.8% | [4] -5.65% | [5] -14.3% | [6] -5.5%

CCN(CC)CCOc1ccc(/C=C(\C#N)c2ccc(OCCN(CC)CC)cc2)cc1
inactive: [1] 56.5% | [2] 28.6% | [3] 30.4% | [4] 56% | [5] 24.1% | [6] 18%

N[C@H](C(=O)O)[C@H]1ON=C(Cl)[C@@H]1O
inactive: [1] 7.4% | [2] 4.55% | [3] 7.25% | [4] 16.6% | [5] 11.3% | [6] -2.15%

CCCCc1ccc(N=Nc2ccccc2)cc1
inactive: [1] -9.35% | [2] -17.5% | [3] -15.6% | [4] -59% | [5] -6.05% | [6] -32.2%

CCOC(NCc1ccc(OC)c(OC)c1)OCC
inactive: [1] 3.6% | [2] -11.8% | [3] 6.45% | [4] 3.55% | [5] 17.1% | [6] 11.3%

Cc1nc(=S)[nH][nH]1
inactive: [1] -0.75% | [2] 16.9% | [3] 6.15% | [4] 3.5% | [5] 8.15% | [6] 1%

NC(=O)C(=CNC(=S)Nc1ccc(Cl)c(Cl)c1)C(N)=O
inactive: [1] 8.6% | [2] -3.75% | [3] 18.4% | [4] 27.3% | [5] 2.05% | [6] 3.9%

COc1cc([N+](=O)[O-])cc2c1OC1(C=C2)Oc2ccccc2N1C (stereo not given)
inactive: [1] -36.1% | [2] -25.9% | [3] -16.3% | [4] -16.8% | [5] -22.9% | [6] -17.9%
